Sm TGR inh – inhibitors of Schistosoma mansoni thioredoxin glutathione reductase. hit rate 3% among 360,000. Q962Y6. purified TGR, DTNB reduction, TNB absorbance 405 nm. Potency, µM (top dose mostly 114 µM), actives largely listed as inhibitors; also: nearly all actives have a fitted effect of over 60% in size
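TGR 20 nM + NADPH 100 uM (dispensed conc.), cpd preinc 15 min RT; start with NADPH (500 uM addition) then DTNB (15 mM addition). Kinetic TNB absorbance, 405 nm filter. Four-parameter Hill fit across titration.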
Pf growth 96h – inhibits malaria parasite growth, 96 h; Potency, µM (series often up to 28.7 µM), usual class: inhibitors; hit rate 6.9% among 320,000; P. falciparum luciferase reporter growth, 96 h; AID 504834
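Two-generation exposure (96 h) targets delayed-death phenotype. Reporter parasites carrying integrated firefly luciferase, in red cells at 2% hematocrit and 0.05% parasitemia final, kept at 37 C, 5% CO2; luminescence loss indicates inhibition.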
SARS PLpro yeast – blocks SARS-CoV papain-like protease in a yeast assay; S. cerevisiae expressing SARS-CoV PLpro, growth rescue; Potency, µM (top dose mostly 32.9 µM), usual class: activators; hit rate 0.19% among 330,000; calls by dose curve; also: nearly all actives have a fitted effect of over 55% in size
AmpC detergent – inhibitors of E. coli AmpC beta-lactamase with detergent | P00811 | AmpC hydrolysis of nitrocefin, absorbance 480 nm, 0.01% Triton | Potency, µM (highest dose often 114 µM), most hits filed as inhibitors | hit rate 0.041% among 370,000 | AID 485294; also: nearly all actives have a fitted effect of over 25% in size
Target sequence (P00811 whole entry, looked up): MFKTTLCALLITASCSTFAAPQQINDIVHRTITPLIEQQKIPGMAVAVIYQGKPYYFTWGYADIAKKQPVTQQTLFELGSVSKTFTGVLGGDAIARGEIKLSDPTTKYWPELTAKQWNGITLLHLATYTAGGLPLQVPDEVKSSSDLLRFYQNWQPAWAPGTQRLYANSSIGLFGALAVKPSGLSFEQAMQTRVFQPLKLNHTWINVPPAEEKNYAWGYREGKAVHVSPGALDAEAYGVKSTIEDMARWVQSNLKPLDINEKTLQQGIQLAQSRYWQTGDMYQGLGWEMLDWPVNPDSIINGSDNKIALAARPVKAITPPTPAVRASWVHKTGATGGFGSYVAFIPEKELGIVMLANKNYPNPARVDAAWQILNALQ
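AmpC (5.3 nM in the dispensed reagent) in 20 mM phosphate pH 7.0 with 0.01% (detergent screen) or 0.0001% Triton X-100 was preincubated with compounds for 15 min at room temperature. Nitrocefin was then added from an 800 uM solution, and hydrolysis was followed at 480 nm.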
AmpC inh no detg – inhibitors of E. coli AmpC beta-lactamase without detergent. P00811. Potency, µM (top dose mostly 57.1 µM), hits mostly inhibitors. hit rate 0.52% among 330,000. AmpC nitrocefin hydrolysis, absorbance 480 nm, 0.0001% Triton. AID 485341; also: nearly all actives have a fitted effect of over 20% in size
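20 mM phosphate pH 7.0 + 0.01% (detergent screen) or 0.0001% Triton X-100; 5.3 nM AmpC reagent; cpd preinc 15 min RT; nitrocefin (800 uM stock) to start; A480 q20 s × 4 min; Activity was normalised to no-enzyme and no-compound control wells.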
Pf growth 48h – inhibits P. falciparum growth in the first generation, 48 h; Potency, µM (titrated, usually from 28.7 µM), usual class: inhibitors; P. falciparum luciferase growth in erythrocytes, 48 h; AID 504832; hit rate 5.9% among 310,000
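Erythrocytes infected with P. falciparum carrying an integrated firefly luciferase reporter (2% hematocrit, 0.1% parasitemia final) were exposed to compounds in RPMI 1640 with 0.5% Albumax at 37 C, 5% CO2. Growth inhibition was scored as reduced luminescence.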
Hits are given with their value; . = inactive; ? = inconclusive; / = no result given. Hits are enriched below; roughly 12% of the tested compounds scored in any of these assays. Unless noted, calls follow the shape of the dose curve; as a rule, active = well fitted curve in the direction sought with a large enough effect; inconclusive = small, poorly fitted or top-dose-only effect, or another doubt; inactive = no such curve, though single readings can be large; an effect the other way counts as inactive or inconclusive.

SMILES | Sm TGR inh | Pf growth 96h | SARS PLpro yeast | AmpC detergent | AmpC inh no detg | Pf growth 48h
O=C(CCCCCCC(=O)Nc1ccccc1)NO | / | 0.13µM | / | / | / | 0.21µM
CCC(Cc1ccccc1)NS(=O)(=O)c1ccc2c(c1)NC(=O)C(C)S2 (configuration not stated) | ? | 15µM | . | . | . | .
Cc1ccc(C(CC(=O)Nc2cc(C)cc(C)c2)N2Cc3ccccc3C2=O)cc1 (configuration not stated) | . | / | / | . | / | /
CCOC(=O)c1ccc(COc2ccc(C(C)C)cc2)o1 | . | . | . | . | . | .
COC(=O)[C@H]1[C@H]2C[C@@H]3c4[nH]c5cc(OC)ccc5c4CCN3C[C@H]2C[C@@H](OC(=O)c2cc(OC)c(OC)c(OC)c2)[C@@H]1OC | . | 1.65µM | / | . | . | 1.47µM
Cc1cccc[n+]1CC(=O)/C=C1\N(C)c2ccccc2C1(C)C | . | 2.94µM | . | . | . | 2.94µM
CC(C)(C)c1cc(CN2CCOCC2)c(C(=O)O)o1 | . | 3.3µM | . | . | . | .
CCN(Cc1ccccc1)C(=O)CN1C(=O)COc2ccc(S(=O)(=O)NC3CCCC3)cc21 | . | . | . | . | . | ?
COc1ccccc1Nc1cc(C(=O)N2CCc3ccccc3C2)c2ccccc2n1 | . | ? | . | ? | . | ?
COC(=O)[C@@H]1Cc2c([nH]c3ccccc23)C(C)N1C(=O)c1ccccc1 (some centres not stated) | . | . | . | . | . | .
CC1CC(OC(=O)c2ccccc2)(c2ccccc2)C(C)CN1C (configuration not stated) | . | ? | . | . | . | 6.6µM
O=C(NCCC1=CCCCC1)c1ccc(Cl)c(S(=O)(=O)Nc2ccccc2)c1 | . | ? | . | . | . | ?
O=C(Cn1nc(-c2cccc(Cl)c2)ccc1=O)Nc1ccccc1Br | . | . | . | . | . | .
Nn1c(SCC(=O)Nc2cc(C(F)(F)F)ccc2Cl)nncc1=O | . | ? | . | . | . | 12µM
N#CCOC(=O)C1CCN(S(=O)(=O)c2ccc3c(c2)OCCO3)CC1 | . | . | . | . | . | ?
O=C(Cn1nc(-c2ccco2)ccc1=O)Nc1cc(Cl)ccc1Cl | 5.62µM | . | . | . | . | ?
COc1ccc(NS(=O)(=O)c2ccc3nc(COc4cccc5ccccc45)[nH]c3c2)cc1 | . | ? | . | . | 4µM | ?
O=[N+]([O-])c1ccc(O)c(C(C#Cc2ccccc2)N2CCOCC2)c1 (configuration not stated) | . | . | . | . | 8.91µM | .
Cc1cc(NC(=O)COC(=O)c2cc([N+](=O)[O-])ccc2N2CCOCC2)ccc1Br | . | ? | . | ? | 32µM | ?
CCN(CC(=O)NCc1cccs1)C(=O)c1ccc(-c2cccc(C(F)(F)F)c2)o1 | ? | 9.28µM | . | . | . | ?
Cc1ccc(S(=O)(=O)N2CCC(C(=O)Nc3ccccc3N3CCCCC3)CC2)cc1C | . | ? | . | ? | . | ?
N#Cc1c(-c2cccs2)cc(-c2ccccn2)nc1N | . | 9.3µM | . | ? | . | .
CCOC(=O)c1c(CNCCN(CC)CC)n(C)c2cc(Br)c(OC)cc12 | . | . | . | . | . | /
Cc1ccc(S(=O)(=O)N2CCCC2=O)c(C)c1N(C)S(C)(=O)=O | . | 8.3µM | . | . | . | .
O=C(N[C@H]1CCC(=O)N([C@H](CSc2ccccc2)Cc2ccccc2)CC1)OCc1ccccc1 | . | 8.28µM | . | . | . | ?
SMILES | Sm TGR inh | Pf growth 96h | SARS PLpro yeast | AmpC detergent | AmpC inh no detg | Pf growth 48h
COc1ccc(OC)c(S(=O)(=O)N(C)CC(=O)N2CCCCC2)c1 | . | . | . | . | . | .
COc1cc(C2c3[nH]c4ccccc4c3C[C@@H]3C(=O)N(Cc4ccco4)CC(=O)N23)cc(OC)c1OC (some centres not stated) | . | 3.7µM | . | . | . | 2.3µM
O=c1[nH]c(C2CCCN(S(=O)(=O)c3ccccc3F)C2)nc2c1nnn2Cc1ccccc1Cl (configuration not stated) | . | 11.7µM | . | . | . | ?
Cc1ccc(Sc2cc(C(=O)NCCN(C)C)c3ccccc3n2)cc1 | . | . | . | . | . | ?
Cc1ccc2c(cnn2C(=O)CCC(=O)NCc2cccc(Br)c2)c1 | . | 2.6µM | . | . | . | .
COc1cccc(-c2cc(N)nn2C(=O)Nc2ccc(Cl)cc2)c1 | . | 12µM | . | ? | . | ?
Cc1ccc(N(C(=O)c2ccccc2Cl)C2=NC(C)CS2)c(C)c1 (configuration not stated) | . | 14.7µM | . | ? | . | ?
CCOc1ccccc1C(=O)NCC(=O)OCC(=O)NCCc1ccc(S(N)(=O)=O)cc1 | . | . | . | ? | . | .
CCOc1ccc(CCNC(=O)c2cn(CC)c3ccc(S(=O)(=O)N4CCc5ccccc5C4)cc3c2=O)cc1OCC | . | / | / | . | / | /
Cc1cc(Br)c(OCc2ccc(C(=O)N/N=C/c3ccc[nH]3)cc2)c(Br)c1 | ? | 10µM | . | . | . | 2.6µM
Cc1ccccc1S(=O)(=O)Cc1ccc(C(=O)NCCN(C)Cc2ccccc2)o1 | ? | . | . | . | . | .
COc1ccc(NC(=O)C2CCCN(c3c4c(nc5ncnn35)CCC4)C2)cc1 (configuration not stated) | . | 12µM | . | ? | . | .
CC1=C(C(=O)Nc2ccccc2)C(c2ccc(C)o2)n2c(s/c(=C\c3ccco3)c2=O)=N1 (configuration not stated) | ? | ? | . | . | . | 13µM
Cc1cccn2c(/C=N/OCc3cccc(F)c3)c(-c3ccc(Cl)cc3)nc12 | . | ? | . | . | . | ?
CC(C)C1/C(=N/O)CC(c2ccccc2)NC1c1ccccc1 (configuration not stated) | . | 9.3µM | . | . | . | 13µM
Cc1c(Cl)cccc1N1CCn2c1nc1c2c(=O)n(CC(=O)O)c(=O)n1C | . | / | / | . | / | /
c1ccc2c(c1)Nc1ccccc1S2 | . | 4.8µM | . | . | . | 12µM
CN(C)S(=O)(=O)c1ccc(NC(=O)CSc2nc3ccccc3n2-c2ccccc2)cc1 | ? | 2.3µM | . | ? | . | 5.9µM
Cc1ccc(C2(c3ccccc3)NC(=O)N(CC(=O)NC3(C#N)CCCC3)C2=O)cc1C (configuration not stated) | . | ? | . | . | . | 13µM
CSc1nc(-c2ccccc2)nc(N2CCOCC2)c1C(C)=O | . | . | . | . | . | .
O=C1CC(N2CCCCC2)C(=O)N1c1ccccc1 (configuration not stated) | 31.6µM | ? | . | ? | . | ?
Cc1cccc(C)c1NC(=O)CN1CCN(CCCC(c2ccc(F)cc2)c2ccc(F)cc2)CC1 | . | 4.5µM | / | ? | . | 12µM
C1CCC(CNc2c3c(nc4nnnn24)CCCC3)CC1 | ? | 13.1µM | . | ? | . | ?
C#CCOCCOCCOCCNc1nc(N2CCOCC2)nc(N2CCN(C(=O)[C@H](CCC(=O)O)n3cc(C(N)[C@H](C)CC)nn3)CC2)n1 (some centres not stated) | 20µM | . | . | . | . | .
CCCCN(CCCC)S(=O)(=O)c1ccc(C(=O)Nc2sc3c(c2C(N)=O)CCN(CC)C3)cc1 | . | / | / | . | / | /
O=C(Cn1c(O)c(/C=C2\C=Nc3ccccc32)sc1=O)N1CCOCC1 | / | . | . | . | . | .
